Results taken from PMC5540273 (PLoS ONE, 2017).

Tests used:
Settings in all cases: concentration: 1 μM, replicates: in singlicate; n = 1
FGFR1 = test system: FGFR1
FGFR2 = test system: FGFR2
FGFR3 = test system: FGFR3
FGFR4 = test system: FGFR4
FGR = test system: FGR
FLT1 = test system: FLT1
FLT3-autoinhibited = test system: FLT3-autoinhibited
FLT3 = test system: FLT3
FLT4 = test system: FLT4
FRK = test system: FRK
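Note: KINOMEscan kinase panel screen.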

Compound | %Inh (FGFR1) | %Inh (FGFR2) | %Inh (FGFR3) | %Inh (FGFR4) | %Inh (FGR) | %Inh (FLT1) | %Inh (FLT3-autoinhibited) | %Inh (FLT3) | %Inh (FLT4) | %Inh (FRK)
CCNC(=O)/C=C/c1n[nH]c2cc(Sc3ccccc3C(=O)NC)ccc12 | 79% | 74% | 68% | 14% | 71% | 99.9% | 26% | 31% | 99.5% | 31%
COc1cccc(-c2nc(-c3ccccc3)[nH]c2-c2ccncc2)c1 [SB-610250] | 0% | 0% | 0% | 5% | 14% | 32% | 5% | 0% | 7% | 28%
CN(c1ccc(NC(=O)Nc2cccc(Cl)c2)cc1)c1ccnc(N)n1.Cl [GW830707] | 9% | 0% | 0% | 7% | 4% | 97.1% | 56% | 97.6% | 60% | 49%
COc1ccc(C)c(Nc2ccnc(Nc3ccc(-c4cnc[nH]4)cc3)n2)c1.Cl [GW784041] | 23% | 4% | 48% | 100% | 86% | 14% | 0% | 15% | 10% | 69%
COc1cccc2c(-c3ccncc3)c(-c3ccc(F)cc3)nn12 [GW468513] | 11% | 0% | 1% | 0% | 13% | 29% | 0% | 22% | 13% | 5%
COc1cccc(CC(=O)N2CCc3cc(-c4cn(C)c5ncnc(N)c45)ccc32)c1 [GSK2608899] | 22% | 0% | 0% | 0% | 15% | 59% | 0% | 66% | 0% | 0%
Nc1cccc(-c2ccc3c(N)n[nH]c3c2)c1 [GSK2193613] | 74% | 0% | 0% | 0% | 23% | 14% | 0% | 14% | 0% | 0%
CN(C)CCNS(=O)(=O)c1ccc(-c2ccnc3[nH]ccc23)cc1 [GSK977620] | 33% | 9% | 5% | 0% | 4% | 38% | 11% | 65% | 15% | 6%
CC(C)(C)c1ccc(C(=O)Nc2cn3cc(-n4ccnc4)ccc3n2)cc1 | 0% | 22% | 11% | 7% | 0% | 0% | 21% | 71% | 0% | 10%
CN(c1ccc2c(c1)nc(NCc1ccccc1)n2C)c1ccnc(Nc2ccc(CS(C)(=O)=O)cc2)n1.Cl [GW811603] | 100% | 27% | 0% | 0% | 33% | 96.9% | 58% | 98.8% | 99.9% | 86%
N#Cc1cnc2cc(-c3cnc(CNCCN4CCOCC4)s3)ccc2c1Nc1ccc(Oc2ccccc2)cc1 [GW664114] | 0% | 0% | 2% | 0% | 96.7% | 53% | 7% | 70% | 22% | 17%
Cl.Cl.NC(CNC(=O)c1cc(Br)c(-c2ccnc3[nH]ccc23)s1)c1ccccc1 (stereo not shown) [GSK1322949] | 45% | 39% | 26% | 29% | 14% | 64% | 1% | 90.9% | 17% | 0%
Cn1cc(-c2ccc3c(c2)CCN3C(=O)Cc2cc(F)cc(F)c2F)c2c(N)ncnc21 [GSK2634140] | 0% | 0% | 0% | 0% | 48% | 59% | 0% | 31% | 14% | 10%
COc1cc(Nc2ccnc3cc(-c4ccncc4)ccc23)cc(OC)c1OC.Cl [GW494610] | 23% | 14% | 15% | 0% | 81% | 21% | 0% | 3% | 0% | 44%
Fc1cc(Cl)ccc1Nc1ccnc2cc(-c3ccc(CN4CCSCC4)o3)ccc12 [GW560106] | 47% | 34% | 11% | 19% | 90.8% | 87% | 0% | 72% | 91.6% | 86%
CN(C)c1ncnc2nc[nH]c12 [SKF-31736] | 0% | 0% | 0% | 0% | 0% | 0% | 0% | 0% | 0% | 0%
